# Bioassay records deposited in PubChem by National Center for Advancing Translational Sciences (NCATS).
# IL-1B inflam inh – blocks inflammasome-driven IL-1 beta release | THP-1 LPS/ATP IL-1B secretion, AlphaLISA, 16 h; hits give low values | activity change, % at 57.5 µM | 360,000 tested, 4.7% active; in the data active means activity change below about -50%; inconclusive means mostly about -30% to -49%
#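 THP-1 cells pretreated 1 hr with compounds (up to 57.5 uM final), then stimulated with LPS (250 ng/mL final) plus ATP (1.25 mM final); secreted IL-1B measured by AlphaLISA after 16 hr, decreased signal indicating inhibition.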
# TDP1 cell CPT – growth inhibition of DT40 Tdp1-/-;hTDP1 cells with camptothecin (screen for TDP1 inhibitors); chicken DT40 Tdp1-/-;hTDP1 cells + 20 nM CPT, ATP luminescence, 48 h; Potency, µM (doses to about 46.2 µM), without a hit: at the top dose activity change, negative = growth inhibition, hits mostly inhibitors; 420,000 tested, 12% active; further: potency means the concentration at half of the fitted maximal effect; nearly all actives have a fitted effect of over 55% in size
#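 Chicken DT40 Tdp1-/- cells complemented with human TDP1, 400 cells/well, exposed to compounds plus 20 nM camptothecin for at least 48 h at 37 C; viability read as ATP content by CellTiter-Glo luminescence.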
# HT1080NT lethal – kills 2HG-producing HT-1080-NT fibrosarcoma cells; HT-1080-NT fibrosarcoma viability, CellTiter-Glo ATP luminescence, 48 h; Potency, µM (doses to about 46.1 µM), for inactives: at the top dose activity, negative = less viability, hits mostly cytotoxic; 360,000 tested, 1.6% active; AID 686970;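 further: NT is the 2HG producing partner of a matched IDH1 knockdown line; potency means the concentration at half of the fitted maximal effect; 0% = DMSO-treated cells and -100% = media-only wells without cells; nearly all actives have a fitted effect of over 55% in size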
#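 Viability by CellTiter-Glo luminescence after 48 h compound exposure at 37C of HT-1080-NT cells (750/well, RPMI, 5% FBS). % activity scaled between DMSO wells and medium-only wells, then curve-fitted and categorized by curve class.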
# TDP1 cell noCPT – qHTS for Inhibitors of human tyrosyl-DNA phosphodiesterase 1 (TDP1): qHTS in cells in absence of CPT | AID 686978, 2013 | Potency, µM (top dose mostly 46.2 µM), inactives show top-dose activity change, negative = growth inhibition, hits mostly inhibitors | DT40 Tdp1-/- hTDP1 cells, no CPT, ATP luminescence, 48 h | 420,000 tested, 15% active; further: potency means the concentration at half of the fitted maximal effect; nearly all actives have a fitted effect of over 55% in size
#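 DT40 Tdp1-/-;hTDP1 cells, no CPT (DMSO vehicle only), 400 cells/well; compounds pin-transferred; ≥48 hr, 37 °C; CellTiter-Glo 30 min RT dark, luminescence read.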
# HT1080 IDH1KD tx – kills HT-1080 cells with IDH1 knockdown | 360,000 tested, 2% active | AID 686971 | Potency, µM (titrated, usually from 46.1 µM), for the others: at the top dose activity, negative = toxicity, most hits filed as cytotoxic | HT-1080 IDH1 knockdown viability, ATP luminescence, 48 h;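 further: potency means the concentration at half of the fitted maximal effect; 0% = DMSO wells and -100% = cell-free medium wells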
#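 Knockdown cells (IDH1KD HT-1080) received compounds 2 h after plating at 750 cells/well and were kept 48 h at 37 °C in 5% FBS RPMI. A CellTiter-Glo luminescence read gave % activity for curve fitting.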
# Numbers without * were called inactive; ? = inconclusive; · = not tested or not shown; [ ] = dose if it differs, or a comment. In the library only some 19% were active in any assay of this set; here they are far more common. Unless noted, the call rests on the fitted dose curve; in most records, active means well fitted curve in the direction sought with a large enough effect; inconclusive means small, poorly fitted or top-dose-only effect, or another doubt; inactive means no such curve, though single readings can be large; an effect the other way counts as inactive or inconclusive. Unless noted, on the % scale 0 is the no-effect control and ±100 the full control effect.
SMILES,IL-1B inflam inh,TDP1 cell CPT,HT1080NT lethal,TDP1 cell noCPT,HT1080 IDH1KD tx
O=c1c2cnn(-c3ccc(F)cc3)c2ncn1Cc1ccccc1Cl,·,-14%,·,-20%,·
COc1ccc(CN(C)C(=O)c2ccc(OCC(=O)N3CCOCC3)c(OC)c2)cc1,15,-18%,4%,-6%,11%
C=CCn1c2ccccc2c2nnc(SCC(=O)O)nc21,15,-1%,-3%,-5%,6%
COc1ccc(Nc2cc(C(=O)NCCCOC(C)C)c3ccccc3n2)c(OC)c1,-6,16µM*,1%,16µM*,13%
N#CCCn1nc(-c2ccc(Br)cc2)cc1Nc1ccccc1NC(=O)C(F)(F)F,-78*,?,?,?,?
Cc1cc(C)nc(SCC(=O)c2ccc3c(c2)OCCO3)n1,?,?,-3%,?,0%
CC(=O)N1CCN(c2ccc(NC(=O)c3ccc(Cl)c([N+](=O)[O-])c3)cc2)CC1,-52*,?,11%,-15%,15%
CCCC1=Nc2cc(C(=O)NCCCN3CCOCC3)ccc2Sc2ccccc21,-22,-29%,-16%,-21%,?
COc1ccc(-c2cn(-c3ccccc3)nc2CO)cc1,-11,?,-7%,-22%,-15%
CC1CCN(C(=O)Cn2c(=O)n(Cc3ccc4c(c3)OCO4)c(=O)c3ccccc32)CC1,-29,?,-7%,?,-11%
O=C(Nc1cccc(S(=O)(=O)N2CCCCC2)c1)c1ccc(N2CCCC2=O)cc1,20,-6%,-1%,-19%,12%
O=Cc1ccccc1OCc1ccc2c(c1)OCO2,33,5.2µM*,?,2.9µM*,?
COc1cccc(NC(=O)COC(=O)c2ccc(C)c(S(=O)(=O)N3CCCCC3)c2)c1,-30,?,-9%[9.24 µM],?,0%
COc1cc([N+](=O)[O-])ccc1NC(=O)CSc1nncn1-c1cccnc1,10,?,0%,0.52µM*,-2%
Cc1ccc2[nH]c(CN3CCN(C)C(CCO)C3)c(C)c2c1 (stereo unspecified),5,-14%,-22%,24%,-17%
CCn1cc2nc(SCC(=O)Nc3ccccc3F)n(Cc3ccccc3)c(=O)c2n1,-18,?,3%,?,-5%
NC(=O)c1ccccc1NC(=O)Nc1cccc2ccccc12,-11,1.6µM*,-14%,4.6µM*,-5%
CC(/C=C/c1ccccc1F)=N\NC(=O)c1ccc(Cl)cc1,0,15µM*,4.6µM*,15µM*,7.3µM*
COc1ccccc1N1CCN(C(=O)CCCNC(=O)Cn2cnc3sc(C)c(C)c3c2=O)CC1,-10,-23%,-12%,?,-14%
N#CC1=C(N)S[C@H](C(=O)C23CC4CC(CC(C4)C2)C3)[C@H]1c1ccncc1,-15,?,23µM*,?,?
Cc1cccc(OCC(=O)Nc2ccc3c(c2)nc(CCNC(=O)c2ccco2)n3C)c1,·,23µM*,·,-29%,·
COc1ccccc1CNC(=O)CCCCn1c(=O)c2ccccc2n(Cc2ccccc2C)c1=O,·,5.8µM*,·,2.9µM*,·
Cc1ccc(CN2CCc3nnc(C(C)NC(=O)c4cc(F)ccc4F)n3CC2)o1 (stereo unspecified),·,12%,·,-8%,·
Cc1cc(C)n(-c2nc(NCCO)c3c4c(sc3n2)CCCC4)n1,-5,?,-7%,?,-9%
Cc1ccsc1C(=O)Nc1ccccc1N1CCCC1,-1,?,9%,13µM*,2%
SMILES,IL-1B inflam inh,TDP1 cell CPT,HT1080NT lethal,TDP1 cell noCPT,HT1080 IDH1KD tx
Cc1ccc(S[C@@H](CCN2CC[C@H](C)CCC2=O)c2ccccc2)cc1,?,?,-8%,16µM*,-1%
COc1cccc(NC(=O)CCNS(=O)(=O)c2ccc3c(c2)CC(C)N3C(=O)C2CC2)c1 (stereo unspecified),33,?,-1%,-24%,-2%
O=C(N/N=C/c1ccc(Br)s1)c1c[nH]c2ccccc12,-81*,?,-6%,?,-25%
Cc1ccc(-c2nnc(-c3ccccc3)c(N3CCOCC3)n2)cc1,15,?,3%,16µM*,1%
COc1ccc(C(=O)COC(=O)c2ccc(N(C)C)cc2)cc1,21,-8%,24%,-28%,20%
O=C(N/N=C/c1ccc(OC(=O)c2cccs2)cc1)c1ccccn1,4,-10%,-3%,-25%,0%
CCc1cc(Cn2nc(-c3ccccc3C)cc2C(=O)O)on1,31,-2%,-1%,2%,3%
Cc1ccc(C(=O)Nc2cccc(S(=O)(=O)N3CCOCC3)c2)cc1[N+](=O)[O-],-4,12µM*,-5%,?,-1%
CCn1cc(-c2n[nH]c(=S)n2-c2ccc(C)cc2Br)c(=O)c2ccc(C)nc21,6,-24%,-6%,?,-1%
CCOc1ccccc1C1NC(=O)NC(C)=C1C(=O)OC1CCCCC1 (stereo unspecified),-68*,?,-6%,?,6%[9.24 µM]
O=C(OCC(=O)N1CCN(C(=O)c2ccco2)CC1)c1cn(-c2ccccc2)nc1-c1ccccc1,-62*,?,-1%,?,-3%
Cc1ccccc1OCC(=O)Nc1ccccc1-c1ccccc1NC(=O)COc1ccccc1C,-5,?,9%,15µM*,1%
COc1cccc(C(=O)Oc2ccccc2/C=C\C(=O)c2cc3ccccc3o2)c1,-95*,6.5µM*,18µM*,4.6µM*,21µM*
CCOC(=O)[C@H]1[C@H]2COc3ccc(Cl)cc3[C@@H]2N2C(=O)c3cc(Cl)ccc3NC(=O)[C@@]12C,-18,13µM*,-21%,?,-28%
CCCn1c(SCC(=O)N2CCCC2=O)nc2ccccc2c1=O,-4,-13%,-2%,-2%,-6%
Cc1ccc(-c2nc(N)s[n+]2-c2ccccc2)cc1,-5,?,3%,?,6%
CC(C)CCNC(=O)Nc1ccc2c(c1)N(C)C(=O)c1ccccc1S2,·,15µM*,·,16µM*,·
COc1ccc(N2CCN(c3ccc(-c4nc(-c5ccccc5)no4)cc3[N+](=O)[O-])CC2)cc1,·,-30%,·,?,·
Cc1ccc(NC(=O)CCS(=O)(=O)c2ccccc2)cc1S(=O)(=O)N1CCCCCC1,-3,?,-19%,?,-13%
COC(=O)c1cc(NC(=O)c2cc(-c3ccccc3Cl)oc2C(F)(F)F)ccc1N1CCOCC1,?,?,-21%,21µM*,?
COc1ccc(-c2cn3c(C)c(C(=O)N4CCc5ccccc5C4)sc3n2)cc1,54,18µM*,-21%,21µM*,?
